Calls of active or inactive are those of the source.
What was measured:
[1] = compound effects on lung adenocarcinoma cell viability – A549, calcein-AM fluorescence, 48 h, basal, profiling panel (AID 1162); details: higher = more signal; note: test concentration not given here
[2] = compound effects on differentiated 3T3-L1 adipocyte viability – cell-based, 3T3-L1 adipocytes, calcein-AM fluorescence, 48 h, basal, profiling panel (AID 1163); details: 3T3-L1 adipocytes viability, higher = more signal; note: test concentration not given here
[3] = compound effects on hepatocellular carcinoma cell viability – HepG2, calcein-AM fluorescence, 48 h, basal, profiling panel (AID 1164); details: higher = more signal; note: test concentration not given here
[4] = compound effects on multiple myeloma cell viability – MM1S, calcein-AM fluorescence, 48 h, basal, profiling panel (AID 1165); details: higher = more signal;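 note: viability of MM1S multiple myeloma cells under basal unstimulated conditions; test concentration not given here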
[5] = calcein-AM signal in unstimulated myeloma cells – cell-based, calcein-AM fluorescence, 48 h, PK04 Diversity Set, profiling panel (AID 1166); details: RPMI8226 myeloma viability, higher = more signal;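 note: cells grown under basal conditions without added stimulus; test concentration not given here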
[6] = JC-1 mitochondrial signal, unstimulated HepG2 cells – cell-based, JC-1 fluorescence, 24 h, 100 nL compound, profiling panel (AID 1167); details: HepG2 mitochondrial potential, higher = more signal; note: test concentration not given here
[7] = JC-1 mitochondrial signal, unstimulated adipocytes – cell-based, JC-1 fluorescence, 3T3-L1 adipocytes, 24 h, 100 nL compound, profiling panel (AID 1168); details: JC-1 mitochondrial fluorescence, higher = more signal, called active from +8 up or from −8 down; note: test concentration not given here
[8] = JC-1 mitochondrial signal, unstimulated myeloma cells – cell-based, JC-1 fluorescence, RPMI8226, 24 h, 100 nL compound, profiling panel (AID 1169); details: JC-1 mitochondrial potential fluorescence, higher = more signal; note: test concentration not given here
[9] = JC-1 mitochondrial signal, unstimulated MM1S myeloma – cell-based, JC-1 fluorescence, 24 h, 100 nL compound, profiling panel (AID 1170); details: MM1S mitochondrial potential, higher = more signal; note: test concentration not given here
[10] = resazurin metabolic signal in A549 cells – cell-based, resazurin fluorescence, 24 h, PK04 Diversity Set, profiling panel (AID 1171); details: A549 viability, higher = more signal, called active from +8 up or from −8 down; note: test concentration not given here
[11] = resazurin metabolic signal in HepG2 cells – cell-based, resazurin fluorescence, 24 h, PK04 Diversity Set, profiling panel (AID 1172); details: HepG2 viability, higher = more signal; note: test concentration not given here
[12] = budding yeast growth changes without added modifier – OD600, strain BY4716, 24 h, basal condition, primary screen (AID 1173); details: S. cerevisiae BY4716 growth, OD600, 24 h; higher = more signal, called active from +8 up or from −8 down
[13] = viability profiling in MM1S myeloma cells – cell-based, resazurin fluorescence, basal, 24 h, PK04 Diversity Set, profiling panel (AID 1174); details: higher = more signal, called active from +8 up or from −8 down; note: test concentration not given here
[14] = biological target: Dihydroorotate dehydrogenase (quinone), mitochondrial (Plasmodium falciparum (isolate 3D7)) (UniProt Q08210); assay: inhibition of P. falciparum DHODH – biochemical, C-terminal His tag, absorbance 600 nm, primary screen (AID 1175); details: PfDHODH enzyme, DCIP absorbance 600 nm; higher = more signal, called active from +8 up or from −8 down;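 note: recombinant parasite enzyme with a five histidine tag at its C terminus; test concentration not given here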
Sequence of Dihydroorotate dehydrogenase (quinone), mitochondrial (Plasmodium falciparum (isolate 3D7)) (Q08210 whole entry, looked up): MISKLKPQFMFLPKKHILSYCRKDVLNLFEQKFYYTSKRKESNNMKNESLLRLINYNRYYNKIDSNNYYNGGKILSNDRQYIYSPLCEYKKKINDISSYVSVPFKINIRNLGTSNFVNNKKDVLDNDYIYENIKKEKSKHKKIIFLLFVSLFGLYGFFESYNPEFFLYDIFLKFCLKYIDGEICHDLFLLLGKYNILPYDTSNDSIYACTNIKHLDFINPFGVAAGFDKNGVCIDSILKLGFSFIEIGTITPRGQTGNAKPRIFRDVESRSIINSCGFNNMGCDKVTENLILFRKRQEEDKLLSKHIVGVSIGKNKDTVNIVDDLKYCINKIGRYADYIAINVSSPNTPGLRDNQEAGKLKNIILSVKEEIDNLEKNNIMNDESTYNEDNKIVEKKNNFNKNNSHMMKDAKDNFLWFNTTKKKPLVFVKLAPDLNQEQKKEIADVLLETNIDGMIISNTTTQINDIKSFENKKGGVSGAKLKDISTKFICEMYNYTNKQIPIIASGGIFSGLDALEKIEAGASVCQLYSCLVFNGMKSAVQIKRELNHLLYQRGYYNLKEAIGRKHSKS

[15] = growth modulation of vineyard yeast isolate – strain RM11-1a, OD600, basal, 24 h, primary screen (AID 1177);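 note: cultures grown under basal conditions with no added stressor; test concentration not given here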; details: S. cerevisiae RM11-1a growth, OD600, 24 h; higher = more signal, called active from +8 up or from −8 down
[16] = growth of efflux-deficient E. coli DRC39 – strain DRC39, OD650, 24 h, E. coli filamentation inducers, primary screen (AID 1178);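 note: growth measured as culture turbidity by optical density at 650 nm; test concentration not given here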; details: E. coli DRC39 acrAB, higher = more signal, called active from +8 up or from −8 down
[17] = growth of efflux-deficient E. coli DRC39 – strain DRC39, OD650, 48 h, E. coli filamentation inducers, primary screen (AID 1179);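 note: screen aims at cell division blockers that make cells filament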; details: E. coli DRC39 delta-acrAB growth, higher = more signal, called active from +8 up or from −8 down
[18] = viability profiling in RPMI8226 myeloma cells – cell-based, resazurin fluorescence, basal, 24 h, PK04 Diversity Set, profiling panel (AID 1180); details: higher = more signal;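 note: RPMI8826 multiple myeloma cell line at 5000 cells per well; test concentration not given here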
[19] = biological target: E3 ubiquitin-protein ligase XIAP (Homo sapiens) (UniProt P98170); assay: small molecules binding XIAP protein – biophysical, small-molecule microarray, fluorescence 635 nm, primary screen (AID 1181); details: higher = more signal;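 note: score merges 667 nm emission and signal to noise over triplicate slides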
Sequence of E3 ubiquitin-protein ligase XIAP (Homo sapiens) (P98170 whole entry, looked up): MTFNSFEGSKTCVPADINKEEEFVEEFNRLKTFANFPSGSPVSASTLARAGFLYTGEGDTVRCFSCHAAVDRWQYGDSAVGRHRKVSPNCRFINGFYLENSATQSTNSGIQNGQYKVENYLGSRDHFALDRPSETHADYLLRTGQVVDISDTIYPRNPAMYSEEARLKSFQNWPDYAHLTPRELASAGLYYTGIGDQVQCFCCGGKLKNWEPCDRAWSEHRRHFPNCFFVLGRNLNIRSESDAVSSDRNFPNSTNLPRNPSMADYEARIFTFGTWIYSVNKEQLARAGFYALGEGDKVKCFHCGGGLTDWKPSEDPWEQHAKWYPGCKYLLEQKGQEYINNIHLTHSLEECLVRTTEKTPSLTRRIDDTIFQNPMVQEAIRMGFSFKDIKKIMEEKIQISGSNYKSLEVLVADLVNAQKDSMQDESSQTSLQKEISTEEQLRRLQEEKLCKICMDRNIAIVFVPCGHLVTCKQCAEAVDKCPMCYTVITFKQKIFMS

Row | Compound | z-score [1] | z-score [2] | z-score [3] | z-score [4] | z-score [5] | z-score [6] | z-score [7] | z-score [8] | z-score [9] | z-score [10] | z-score [11] | z-score [12] | z-score [13] | composite z-score [14] | z-score [15] | z-score [16] | z-score [17] | z-score [18] | composite z-score [19]
1 | C=C[C@H](OC)[C@@H](OC(=O)Nc1ccc(SC)cc1)c1ccc(OC)c(O)c1 | 1.73 | 0.182 | 0.907 | 0.898 | 0.524 | 0.163 | 1.15 (inactive) | 0.412 | 0.761 | 0.595 (inactive) | 1.06 | -1.14 (inactive) | 0.7 (inactive) | -0.768 (inactive) | -1.55 (inactive) | 1.51 (inactive) | 1.93 (inactive) | 0.933 | -0.0773
2 | COCCCNC(=O)[C@@]1(Sc2ccc(C)cc2)CC(=O)N(Cc2cc(C(F)(F)F)cc(C(F)(F)F)c2)[C@@H]1c1ccc(CO)cc1I | 0.697 | 1.34 | -0.632 | -2.24 | -2.34 | 0.0901 | 0.135 (inactive) | -0.00613 | -0.315 | 0.555 (inactive) | -0.125 | -3.95 (inactive) | -2.01 (inactive) | -0.625 (inactive) | -2.16 (inactive) | 0.818 (inactive) | 0.328 (inactive) | -1.2 | 0.0425
3 | COCC(=C=CC[C@H](O)c1ccc(OCCO)cc1)C[C@H](O)c1ccccn1 | 0.905 | -0.518 | 0.0126 | 0.682 | 0.237 | 1.79 | 1.09 (inactive) | -0.145 | -0.116 | 1.02 (inactive) | 0.959 | -0.413 (inactive) | 1.33 (inactive) | -0.86 (inactive) | 0.275 (inactive) | 1.74 (inactive) | 1.21 (inactive) | 0.827 | -0.02
4 | CC(C)N1CC=CC23O[C@@H]4/C=C\CCCOC(=O)C4[C@H]2C(=O)N(CCO)[C@@H]3C1=O (stereo partly specified) | 1.63 | 0.472 | 0.499 | 1.37 | 0.629 | 1.42 | 2.1 (inactive) | -0.442 | 0.776 | 1.39 (inactive) | 1.09 | -1.71 (inactive) | 0.998 (inactive) | -1.71 (inactive) | -2.54 (inactive) | 2.2 (inactive) | 2.25 (inactive) | 0.855 | -0.16
5 | CCCNC(=O)[C@@]1(Sc2ccc(C)cc2)CC(=O)N(Cc2ccccc2Cl)[C@@H]1c1ccc(CO)cc1 | 0.648 | 2.79 | -0.597 | 0.189 | 0.154 | 0.00317 | 0.0754 (inactive) | 0.653 | 0.368 | 0.644 (inactive) | -0.48 | -0.573 (inactive) | 1.12 (inactive) | -3.67 (inactive) | -2.58 (inactive) | 1.23 (inactive) | 0.337 (inactive) | 1.13 | 0.105
6 | CN(C)C(=O)[C@@]1(Cc2ccccc2N=[N+]=[N-])N=C(c2ccc(OCCCO)cc2)O[C@H]1c1ccccc1CN=[N+]=[N-] | -0.996 | 1.16 | -1.23 | -2.91 | -3.39 | 2.17 | 0.618 (inactive) | -0.904 | -0.679 | 0.276 (inactive) | 1.12 | -1.4 (inactive) | -0.437 (inactive) | -0.812 (inactive) | -0.726 (inactive) | 2.45 (inactive) | 0.842 (inactive) | -1.67 | 0.229
7 | CCN1C(C)=C(C(=O)OC)[C@@H](c2ccccc2)N2C(=O)[C@](O)(C(=O)OC)[C@@H](c3ccccc3)C(C(C)=O)=C12 | 0.158 | 2.15 | -0.473 | 0.244 | -0.918 | 1.35 | 0.982 (inactive) | 0.195 | -0.14 | -0.468 (inactive) | -0.267 | -2.6 (inactive) | 1.43 (inactive) | -5.15 (inactive) | -1.84 (inactive) | -0.891 (inactive) | -2 (inactive) | 0.554 | -0.0167
8 | CO[C@@H]1COC(=O)CC=C[C@H](C)COC(=O)[C@H](Cc2ccccc2)NC(=O)CC=C[C@H]1C | 0.392 | 0.509 | 0.674 | 0.305 | 0.333 | 0.883 | 0.258 (inactive) | -0.146 | -0.597 | -0.145 (inactive) | 0.0057 | -1.95 (inactive) | 0.266 (inactive) | 0.519 (inactive) | -1.02 (inactive) | 0.131 (inactive) | -0.0502 (inactive) | -0.094 | 0.0896
9 | CO[C@@H]1COC(=O)CC=C[C@@H](C)[C@H](OC)COC(=O)CC=C[C@H]1C | 0.275 | 0.793 | 1.14 | -1.03 | 0.834 | 0.692 | 0.502 (inactive) | -0.793 | 1.21 | 0.756 (inactive) | 0.994 | -1.43 (inactive) | 0.176 (inactive) | -0.136 (inactive) | -0.658 (inactive) | 0.642 (inactive) | 0.505 (inactive) | 0.854 | 0.0891
